# Screening results as filed in PubChem.
# HIF-2a block: HIF-2a inhibition; 786-0 RCC cells HIF-2a reporter, luciferase luminescence, overnight; inhibition, % at 18.8 µM; actives 0.72% (n = 360,000);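 active means inhibition of the luminescence signal of 40% or more relative to plate controls, in a single-dose primary screen at 18.75 µM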
# EWS-Fli block: EWS/Fli transcriptional activity inhibition. AID 651661. inhibition, % at 12.6 µM. actives 0.67% (n = 350,000). A673 NR0B1-luciferase reporter, viability-normalised;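 active means mean inhibition of at least 50% after viability correction, with every replicate also passing that limit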;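 further: firefly luciferase signal divided by Alamar Blue viability fluorescence both relative to DMSO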
# PAX8 inh HTS: PAX8 transcriptional activity inhibition; AID 652154; actives 1.2% (n = 360,000); RMG-I TPO-luciferase reporter, SteadyGlo, 24 h; inhibition, % at 12.6 µM;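 active means mean replicate inhibition at least 60% with every replicate also reaching 60%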;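 further: luciferase light reporting Pax8 driven TPO promoter activity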
# KKLEB tox: counter-screen for CF NF-kB inhibitors: cytotoxicity | KKLEB CF airway cells viability, ATPlite luminescence, overnight; stronger effect = lower value; cells stimulated with P. aeruginosa culture filtrate | activity change (cytotoxicity), % at 5 µM | actives 0.36% (n = 360,000);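 active means corrected activity change at or below -50% at 5 µM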
# CF NFkB inh: blocks PAF-induced NF-kB reporter in cystic fibrosis cells; KKLEB NF-kB-GFP reporter, GFP fluorescence overnight; inhibition, % at 5 µM; actives 0.86% (n = 360,000); AID 588850;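 active means at least 50% inhibition at 5 µM, scaled per plate between neutral and stimulator controls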;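 further: PAF is a Pseudomonas aeruginosa culture filtrate used as stimulus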
# DNA binding: binds DNA displacing acridine orange; shares compounds with EWS-Fli block; salmon sperm DNA acridine orange fluorescence polarization; AC35, µM (titrated, usually from 68 µM); actives 2% (n = 640); AID 720586;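 active means fitted curve reaches a 35% signal fall AC35 below twice the sample's top valid tested dose, actives reach about 48 µM in these data; inactive means the rest, including activity in the rising direction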;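 further: lower polarization ratio signals compound binding to DNA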
# A number is an active result; – = inactive; · = no result shown. Compounds with a hit are over-represented: about 2.1% of the library has one in this group of screens.
SMILES,HIF-2a block,EWS-Fli block,PAX8 inh HTS,KKLEB tox,CF NFkB inh,DNA binding
CC[C@@H]1C[C@H]2CC[C@H](O2)[C@H](C)C(=O)O[C@@H](C)C[C@@H]2CC[C@@H](O2)[C@@H](C)C(=O)O[C@H](C)C[C@H]2CC[C@H](O2)[C@H](C)C(=O)O[C@@H](C)C[C@@H]2CC[C@@H](O2)[C@@H](C)C(=O)O1,·,54,·,·,·,–
O=C(O)[C@H]1[C@H](CO)[C@H]2Cn3c(ccc(-c4cccnc4)c3=O)[C@@H]1N2S(=O)(=O)c1ccccc1F,·,–,–,·,·,·
CCCCN1C(=O)/C(=C/C=C/c2ccco2)C(=O)NC1=S,–,–,–,–,–,·
COC(=O)[C@@H]1[C@@H](CO)[C@@H]2Cn3c(ccc(-c4ccc(OC)cc4)c3=O)[C@H]1N2C(=O)c1ccccc1F,·,–,–,·,·,·
COc1ccc(-n2c(O)c(/C=C3\C=Nc4ccc(Br)cc43)c(=O)[nH]c2=O)cc1,–,–,–,–,–,·
Cc1cc(C)cc(N2C(=O)NC(=O)/C(=C\C=C\c3ccco3)C2=O)c1,40,61,66,–,–,–
N[C@@H](Cc1ccc(N(CCCl)CCCl)cc1)C(=O)O,–,–,–,–,–,·
CC(=O)OC1CC2(O)C3CCC4CC(O)CCC4(C)C3CCC2(C)C1C1=CC(=O)OC1 (stereo unspecified),69,63,·,–,90,–
C[C@]12CCC3C(CCC4=CC(O)CC[C@@]43/C=N/O)C1(O)CCC2C1=CC(=O)OC1 (stereo partly specified),–,69,109,-62,81,–
CC=Cc1ccc2n(c1=O)C[C@@H]1[C@@H](CO)[C@H](C(=O)OC)[C@H]2N1CC1CC1 (mixture of isomers),·,–,·,·,·,·
O=C(Cc1cccnc1)N1CCCCN2[C@H](C1)[C@H](c1ccc(C#CC3CC3)cc1)[C@@H]2CO,·,–,–,·,·,·
O=C(Cc1ccccc1)N1CCCCN2[C@H](CO)[C@H](c3ccc(C#CC4(O)CCCC4)cc3)[C@H]2C1,·,–,–,·,·,·
O=C1NC(=O)N(Cc2ccc(F)cc2)C(=O)/C1=C\C=C\c1ccco1,–,55,–,–,78,–
O=C1NC(=O)N(c2ccccc2)C(=O)/C1=C\C=C\c1ccccc1,82,58,–,–,–,–
CN1C(=O)/C(=C\c2ccc(Br)s2)C(=O)NC1=S,–,–,–,–,–,·
